Test results reported in PubChem BioAssay (NCATS).
Records with an inconclusive call do not appear. Entries that show only a call come without a potency. Calls of active or inactive are those of the source. Calls follow the shape of the dose curve; as a rule, active = well fitted inhibition curve with a large enough effect; inconclusive = small, poorly fitted or top-dose-only effect; inactive = no such curve, though single readings can be large or run the other way.
Potency is read from the fitted curve at half-maximal effect.

Each compound was assayed against Cytochrome P450 3A7 (Homo sapiens) (UniProt P24462) (assay: Cytochrome P450 family 3 subfamily A member 7 (CYP3A7) small molecule antagonists: luciferase biochemical qHTS assay (AID 1963596; also: nearly all actives have a fitted effect of over 40% in size)). Details: P450-Glo CYP3A7 enzyme luminescence, 1 h; series mostly up to 57.4 µM.
Cytochrome P450 3A7 (Homo sapiens), sequence (P24462 whole entry, looked up): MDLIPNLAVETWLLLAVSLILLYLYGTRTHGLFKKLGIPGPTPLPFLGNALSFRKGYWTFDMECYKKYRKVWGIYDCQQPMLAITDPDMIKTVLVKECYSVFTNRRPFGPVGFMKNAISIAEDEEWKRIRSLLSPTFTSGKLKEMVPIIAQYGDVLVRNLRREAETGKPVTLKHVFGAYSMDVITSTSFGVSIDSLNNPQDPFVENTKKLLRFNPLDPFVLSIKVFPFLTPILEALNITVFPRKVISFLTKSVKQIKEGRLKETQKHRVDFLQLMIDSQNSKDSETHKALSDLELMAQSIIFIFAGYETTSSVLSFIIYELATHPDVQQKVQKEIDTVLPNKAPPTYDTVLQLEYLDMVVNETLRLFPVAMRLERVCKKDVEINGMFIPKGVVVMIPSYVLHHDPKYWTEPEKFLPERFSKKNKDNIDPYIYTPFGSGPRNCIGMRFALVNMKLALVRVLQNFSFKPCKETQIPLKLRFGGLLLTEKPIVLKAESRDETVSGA
Source text: National Center for Advancing Translational Sciences [NCATS] Assay Overview: Cytochrome P450 (CYP) enzymes are membrane-bound hemeproteins that play a key role in metabolism of drugs and xenobiotics. The CYP3A subfamily is the most abundant, representing 30% of the total adult hepatic CYP content, whereas CYP3A7 is found predominantly in human fetal liver and accounts up to 50% of the total fetal hepatic CYP content. Testing the effect of chemicals on CYP isozymes is useful to minimize the adverse drug reactions and toxicities in the drug development process. Chemicals were tested for their effect on CYP enzyme activities by using P450-Glo (TM) screening systems (Promega Corporation, Madison, WI). These systems provide a luminescent method containing proluciferin substrates and are converted to luciferin products by CYP isozymes. The luciferin products formed are detected with a luciferin detection reagent, and the amount of light produced is proportional to CYP activity. P450-Glo (TM) CYP3A7 screening system (Catalog. No. V8812) was used to detect the compounds that interfere with CYP3A7 activity. The positive control compound used for CYP3A7 assay is ketoconazole (Sigma-Aldrich, St. Louis, MO).
Assay Protocol Summary: Two ul of enzyme-substrate mix was dispensed into medium binding white/solid 1536-well plates (Greiner Bio-One North America Inc., Monroe, NC) using a Flying Reagent Dispenser (FRD, Aurora Discovery, San Diego, CA). Compounds dissolved in DMSO, and positive control (ketoconazole) were transferred to the assay plates at 23 nl using a Pintool station (Wako, San Diego, CA). The assay plates were incubated at room temperature for 10 min. Then 2 ul of NADPH regeneration solution was added to each well of the assay plates using an FRD and incubated at room temperature for 1 h. The reaction was stopped by adding 4 ul of detection reagent using an FRD and after 20 min incubation at room temperature the luminescence signal was measured using a ViewLux plate reader (Perkin Elmer, Shelton, CT). Data were expressed as relative luminescence units.
O=C(O)Cc1cccc(-c2cc(CCCCCCc3ccc(O[C@H]4O[C@H](CO)[C@@H](O)[C@H](O)[C@@H]4O)c(-c4cccc(CC(=O)O)c4)c3)ccc2O[C@H]2O[C@H](CO)[C@@H](O)[C@H](O)[C@@H]2O)c1 was tested, and the activity change, negative = inhibition was -19.9% [at 0.91 µM] (inactive). For CCCCCCCC(=O)[O-].CCCCCCCC(=O)[O-].[Zn+2], the Potency was “inactive”. For Cc1ccnn1-c1ccc(C(=O)N2CCN(S(=O)(=O)c3ccc(Cl)c(C(F)(F)F)c3)CC2)cc1, the Potency was “inactive”. With CC(C)[C@H](N)C(=O)O the Potency was “inactive”. In the case of CCCCCCCCCCCC(=O)[O][Sn]([CH2]CCC)([CH2]CCC)[O]C(=O)CCCCCCCCCCC, the Potency is reported as 19.5 µM (active). With O=C(O)CCCC[P+](c1ccccc1)(c1ccccc1)c1ccccc1 the Potency was “inactive”. With C[C@H]1CN(C[C@H](Cc2ccccc2)C(=O)NCC(=O)O)CC[C@@]1(C)c1cccc(O)c1 the Potency was “inactive”. For CCc1nc(-c2cccc(C)c2)c(-c2ccnc(NC(=O)c3ccccc3)c2)s1, the Potency was “inactive”. For CN1CCC(N(Cc2cccs2)c2ccccc2)CC1, the Potency was “inactive”. For NC[C@H]1O[C@H](O[C@H]2[C@H](O)[C@@H](O[C@H]3O[C@H](CO)[C@@H](O)[C@H](N)[C@H]3O)[C@H](N)C[C@@H]2N)[C@H](N)[C@@H](O)[C@@H]1O, the Potency was “inactive”. With COc1ccc(Sc2ccc(NC(=O)c3ccccc3Cl)cc2C#N)cc1 the Potency was “inactive”. With CN1CCN(C(c2ccccc2)c2ccccc2)CC1 the Potency was “inactive”. For O=[N+]([O-])c1ccc(Oc2ccc(N=C=S)cc2)cc1, the Potency was 2.39 µM (active). In the case of CC(C)Nc1cc(C(F)(F)F)cc2nc(NC(=O)c3cccnc3)nn12, the Potency is reported as “inactive”. In the case of CN(C)CCN(Cc1ccccc1)c1ccccn1, the Potency is reported as 6.92 µM (active). With C=C(C)Cn1c(SCC(=O)c2cccs2)nc2sc3c(c2c1=O)CCCC3 the Potency was “inactive”. In the case of CCC(C(=O)NC(=O)NC(C)=O)c1ccccc1 (stereo not given), the Potency is reported as “inactive”. For CCCCOCCOC(=O)c1cccnc1, the Potency was “inactive”. With COC(=O)C(Cc1ccc(OCCn2c(=O)sc3cc(C(=O)c4ccccc4)ccc32)cc1)C(=O)OC the Potency was “inactive”. In the case of COc1ccc(Nc2cc(-c3cnc(N)nc3)nc(N3CCOCC3)n2)cn1, the Potency is reported as “inactive”. CCCCCCCC(=O)O was tested, and the Potency was “inactive”. O=C(Nc1ccc(Br)cc1)c1cc(Br)c(Br)s1 was tested, and the Potency was “inactive”. Cn1ncc(Cl)c1-c1cc(C(=O)NC(CN)Cc2ccc(F)c(F)c2)oc1Cl (stereo not given) was tested, and the Potency was “inactive”. With O=C(Nc1cccnc1)c1cc(-c2ccnc(F)c2)ccc1OCc1ccccc1 the Potency was “inactive”. With N#Cc1cccc(-c2nc(-c3cccnc3)no2)c1 the Potency was “inactive”. With O=C(c1ccccc1)C(O)c1ccccc1 (stereo not given) the Potency was “inactive”. For COc1cccc(-n2nc(C(=O)O)cc2-c2ccc(C3CCCCC3)c(Cl)c2)c1, the Potency was “inactive”. For Cn1ncnc1COc1nn2c(-c3cc(F)ccc3F)nnc2cc1C(C)(C)C, the Potency was 4.47 µM (active). For CCc1cnc(N2CCC(c3nc(COc4ccc(-n5cnnn5)cc4)cs3)CC2)nc1, the Potency was “inactive”. CN(C)CCOC(c1ccccc1)c1ccccc1 was tested, and the Potency was “inactive”. For CC1(C#N)CCN(c2c(C(=O)N3CCN(S(C)(=O)=O)CC3)cnc3cc(F)c(F)cc23)CC1, the Potency was 14.1 µM (active). With OCC=Cc1ccccc1 the Potency was “inactive”. For C[S+](=O)([O-])Nc1ccc(-c2ccc3nc(-c4cccc(OC(F)(F)F)c4)[nH]c3c2)cc1, the Potency was “inactive”. Cc1cccc(OCC(O)CNC(C)(C)C)c1C (stereo not given) was tested, and the Potency was “inactive”. C[C@@H]1CN(c2c(F)c(N)c3c(=O)c(C(=O)O)cn(C4CC4)c3c2F)C[C@H](C)N1 was tested, and the Potency was “inactive”. Nc1nc(-c2ccccc2)c(Br)c(=O)[nH]1 was tested, and the Potency was “inactive”. In the case of Cc1cc(OCc2nc(-c3ccccc3Cl)cs2)ccc1OCC(=O)O, the Potency is reported as “inactive”. Cc1nc([N+](=O)[O-])cn1-c1ccc([N+](=O)[O-])cc1 was tested, and the Potency was “inactive”. In the case of CCn1c(=O)c(-c2ccc(Cl)cc2Cl)cc2cnc(Nc3ccc(N4CCNCC4)c(F)c3)nc21, the Potency is reported as “inactive”. C=CC1=C(C(=O)O)N2C(=O)[C@@H](NC(=O)/C(=N\O)c3csc(N)n3)[C@H]2SC1 (stereo in doubt) was tested, and the Potency was “inactive”.
